Data on 7 molecules can be found in PubChem BioAssay (Tox21).

For experiment [1], the target named is Luciferin 4-monooxygenase (Photinus pyralis) (UniProt P08659). Put plainly: qHTS assay to identify small molecule inhibitors of firefly luciferase (AID 1224835). Note: nearly all actives have a fitted effect of over 25% in size. Note: potency is the fitted concentration of half-maximal effect. A digest of the protocol: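 Biochemical qHTS: compounds run as interplate titrations against purified firefly enzyme, with D-luciferin and ATP each at its KM concentration. Light output recorded by CCD imaging.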

Experiment [2] can be described thus: qHTS assay to identify small molecule agonists of the constitutive androstane receptor (CAR) signaling pathway - cell viability counter screen (AID 1224836). Note: nearly all actives have a fitted effect of over 45% in size. A digest of the protocol: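 HepG2 cells stably carrying hCAR and a CYP2B6-2.2kb reporter; 15-concentration compounds plus PK11195 (final 0.75 uM), 23 hr at 37 C/5% CO2. Viability read by CellTiter-Fluor fluorescence.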
For orientation: qHTS replaces the single test concentration by a dilution series.

The nature of experiment [3]: qHTS assay to identify small molecule antagonists of the constitutive androstane receptor (CAR) signaling pathway - cell viability counter screen (AID 1224837). Note: nearly all actives have a fitted effect of over 45% in size. A digest of the protocol: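 HepG2 cells stably expressing hCAR and a CYP2B6-2.2kb reporter were plated and pre-incubated 4 hr at 37 C/5% CO2, then given compounds at 15 concentrations plus 50 nM CITCO (final). After 23 hr, viability was read by CellTiter-Fluor fluorescence.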

The target in experiment [4] is Nuclear receptor subfamily 1 group I member 3 (Homo sapiens) (UniProt Q14994). Put plainly: qHTS assay to identify small molecule antagonists of the constitutive androstane receptor (CAR) signaling pathway (AID 1224838). Note: nearly all actives have a fitted effect of over 40% in size. The gist of the method:
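HepG2 cells stably co-transfected with hCAR and a CYP2B6-2.2kb luciferase reporter were seeded 4 h before compound addition at 15 concentrations. Cells were stimulated with 50 nM CITCO (final) for 24 h at 37 C; luciferase luminescence was then read.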

The target is the same in experiment [5]. Put plainly: qHTS assay to identify small molecule agonists of the constitutive androstane receptor (CAR) signaling pathway (AID 1224839). Note: nearly all actives have a fitted effect of over 15% in size. Note: potency is the fitted concentration of half-maximal effect. The gist of the method:
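HepG2 cells stably co-transfected with hCAR and a CYP2B6-2.2kb luciferase reporter; compounds at 15 concentrations with 0.75 uM PK11195 present. After 24 hr at 37 C, luciferase read by ONE-Glo luminescence.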

For experiment [6], the target named is Thyrotropin receptor (Homo sapiens) (UniProt P16473). Put plainly: qHTS assay to identify small molecule agonists of the thyroid stimulating hormone receptor (TSHR) signaling pathway (AID 1224843; calls by dose curve; note: nearly all actives have a fitted effect of over 45% in size). The gist of the method:
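Steps: seed 800 TSHR-HEK293 cells per well; add test compound and hold 30 min at ambient temperature; dispense cAMP-d2 then anti-cAMP cryptate; incubate 1 h at ambient; measure fluorescence intensity.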

A short description of experiment [7]: qHTS assay to identify small molecule agonists of the hypoxia (HIF-1) signaling pathway - cell viability counter screen (AID 1224844; calls by dose curve; note: nearly all actives have a fitted effect of over 50% in size). A digest of the protocol:
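HRE-bla ME-180 cells in medium with 0.5% dialyzed FBS were preincubated 5 hrs at 37C, exposed to compounds for 17 hrs, then viability was read as CellTiter-Glo luminescence after 30 min at room temperature, in the reporter wells.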

The nature of experiment [8]: qHTS assay to identify small molecule agonists of H2AX (AID 1224845; active = well fitted activation curve with a large enough effect in the signal ratio in the repeat runs, not every such curve was filed as active; the % refers to the signal ratio). The gist of the method: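 Wild-type CHO-K1 cells, plated overnight, exposed 3hr at 37C to 15 concentrations (0.76% DMSO final). Lysed, then HTRF anti-pH2AX (S139) cryptate and anti-H2AX-d2 antibodies, 24 hr room temperature; 665/620 nm emission read.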
Experiment [9] can be described thus: qHTS assay to identify small molecule agonists of H2AX - cell viability counter screen (AID 1224847; calls by dose curve; note: top concentration of the series differs between compounds; nearly all actives have a fitted effect of over 30% in size). The gist of the method: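 CHO-K1 cells plated overnight at 37C, then exposed 3 h at 37C to compounds at 15 concentrations (0.76% DMSO final). Viability by CellTiter-Glo luminescence after 30 min at room temperature.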
Experiment [10] in a line: qHTS RealTime-Glo MT Cell Viability Assay in HepG2 cells - 24 hour (AID 1224867). Note: nearly all actives have a fitted effect of over 50% in size. A digest of the protocol:
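HepG2 suspension premixed with RealTime-Glo reagents is plated at 600 cells per well and left 5 h at 37 C/5% CO2. Compounds in DMSO then go in, and bioluminescence reflecting viable cell number is recorded over 40 h.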

The nature of experiment [11]: qHTS RealTime-Glo MT Cell Viability Assay in HEK293 cells - 32 hour (AID 1224868). Note: nearly all actives have a fitted effect of over 50% in size. Note: potency is the fitted concentration of half-maximal effect. A digest of the protocol:
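Reads taken at 0, 8, 16, 24, 32 and 40 h from the same wells. HEK293 cells (600/well) carried RealTime-Glo reagents from seeding, with compound added after a 5 h settle at 37 C.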

A short description of experiment [12]: A CellTox Green Cytotoxicity Assay to monitor cytotoxicity in HEK293 cells - 0 hour (AID 1224869). Note: nearly all actives have a fitted effect of over 50% in size. The gist of the method:
(§1)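 HEK293 cells premixed with CellTox Green dye were seeded at 600 cells/well and left 5 h at 37 C/5% CO2 before pin transfer of 23 nL compound in DMSO. Fluorescence from dye bound to dead-cell DNA was read during 40 h treatment.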

The nature of experiment [13]: qHTS RealTime-Glo MT Cell Viability Assay in HepG2 cells - 40 hour (AID 1224870). Note: nearly all actives have a fitted effect of over 50% in size. The gist of the method: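 HepG2 cells (600/well) mixed with RealTime-Glo MT reagent, settled 5 h at 37 C/5% CO2 before compound addition. Nonlytic NanoLuc luminescence from viable-cell prosubstrate reduction read repeatedly during 40 h treatment at 37 C.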
Experiment [14] can be described thus: A CellTox Green Cytotoxicity Assay to monitor cytotoxicity in HEK293 cells - 40 hour (AID 1224871). Note: nearly all actives have a fitted effect of over 45% in size. A digest of the protocol:
as §1

Experiment [15] is described as follows: qHTS assay to identify small molecule agonists of the hypoxia (HIF-1) signaling pathway (AID 1224846; active = well fitted activation curve with a large enough effect in the signal ratio in the repeat runs, not every such curve was filed as active; the % refers to the signal ratio). The gist of the method:
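HRE-bla ME-180 cells (beta-lactamase reporter under hypoxia response element) were plated at 2,000 cells/well in medium with 0.5% dialyzed FBS, rested 5 hrs, then given compounds in DMSO for 17 hrs at 37C, 5% CO2. Reporter induction was read with CCF4-AM FRET substrate.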

The nature of experiment [16]: qHTS assay to identify small molecule antagonists of the estrogen related receptor signaling pathway with the pleiotropic PPARgamma coactivator (PGC) from Tox21 10K library - cell viability counter screen (AID 1224840; active = well fitted cell-killing curve with a large enough effect in the repeat runs, not every such curve was filed as active; note: nearly all actives have a fitted effect of over 40% in size). The gist of the method:
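PGC/ERR cells were seeded at 2,000 cells/well and left 6 hours at 37 C/5% CO2 before pin-tool addition of compounds in DMSO. After 17.5 hours at 37 C, CellTiter-Fluor was added and fluorescence read 30 minutes later.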

The nature of experiment [17]: qHTS assay to identify small molecule antagonists of the estrogen related receptor signaling pathway with the pleiotropic PPARgamma coactivator (PGC) from Tox21 10K library (AID 1224841; call rule not given here). The gist of the method:
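PGC/ERR reporter cells were seeded at 2,000 cells/well and held 6 hours at 37 C/5% CO2 before pin-tool addition of compounds in DMSO. After 18 hours at 37 C, One-Glo was added and luminescence read after 30 minutes at room temperature.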

Experiment [18] is described as follows: qHTS assay to identify small molecule agonists of the estrogen related receptor signaling pathway with the pleiotropic PPARgamma coactivator (PGC) from Tox21 10K library (AID 1224842). Note: nearly all actives have a fitted effect of over 15% in size. The gist of the method: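 PGC/ERR reporter cell line, 2,000 cells per well, incubated 6 h at 37 C before 23 nL compound in DMSO was added. After 18 h at 37 C, One-Glo luminescence read following 30 min at room temperature.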

Experiment [19] is described as follows: qHTS assay to identify small molecule antagonists of the estrogen related receptor (ERR) signaling pathway from Tox21 library (AID 1224848). Note: nearly all actives have a fitted effect of over 50% in size. A digest of the protocol: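 Luminescent reporter read-out (ONE-Glo) from NTP's ERR cell line after 18 h treatment at 37 C with DMSO-dissolved Tox21 compounds; cells pre-plated 6 h beforehand at 2,000 per well.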
A short description of experiment [20]: qHTS assay to identify small molecule agonists of the estrogen related receptor (ERR) signaling pathway from Tox21 library (AID 1224849; calls by dose curve; note: nearly all actives have a fitted effect of over 15% in size). Conditions: ERR reporter cell line, ONE-Glo luciferase, 18 h. A digest of the protocol: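 ERR reporter cell line (NTP) seeded, rested 6 h at 37 C/5% CO2, then pinned with Tox21 compounds in DMSO. After 18 h at 37 C, ONE-Glo luciferase luminescence was read following 30 min at room temperature.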

Several values for one entry are separate records, joined by “and”; a condition that tells them apart may be missing. Identical values can stand only once. Inconclusive results are not listed. More than one record can exist for a structure, and the calls need not agree. Activity calls are given as the source filed them. Unless noted, calls come from the whole dose curve; as a rule, active = well fitted curve in the direction sought with a large enough effect in the repeat runs; inconclusive = weak or mixed curves; inactive = no such curve, though single readings can be large; an effect the other way counts as inactive or inconclusive.
% is set by controls: 0 for no effect and ±100 for the full control effect.

Chain of Luciferin 4-monooxygenase (Photinus pyralis) (P08659 whole entry, looked up): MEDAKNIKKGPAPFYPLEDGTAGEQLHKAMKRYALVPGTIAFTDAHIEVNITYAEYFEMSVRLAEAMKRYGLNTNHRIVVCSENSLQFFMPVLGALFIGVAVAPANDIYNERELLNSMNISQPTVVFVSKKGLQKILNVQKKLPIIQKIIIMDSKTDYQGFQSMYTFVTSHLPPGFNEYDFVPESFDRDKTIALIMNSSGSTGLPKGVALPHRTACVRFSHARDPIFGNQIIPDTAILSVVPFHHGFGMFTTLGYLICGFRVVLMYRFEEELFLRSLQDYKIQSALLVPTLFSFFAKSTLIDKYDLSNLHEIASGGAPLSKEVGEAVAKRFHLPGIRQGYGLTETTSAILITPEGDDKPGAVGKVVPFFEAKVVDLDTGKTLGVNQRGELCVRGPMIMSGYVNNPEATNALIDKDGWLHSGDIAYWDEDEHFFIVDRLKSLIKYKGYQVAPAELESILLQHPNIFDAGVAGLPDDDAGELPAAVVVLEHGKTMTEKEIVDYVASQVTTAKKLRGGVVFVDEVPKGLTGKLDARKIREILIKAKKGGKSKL
Chain of Nuclear receptor subfamily 1 group I member 3 (Homo sapiens) (Q14994 whole entry, looked up): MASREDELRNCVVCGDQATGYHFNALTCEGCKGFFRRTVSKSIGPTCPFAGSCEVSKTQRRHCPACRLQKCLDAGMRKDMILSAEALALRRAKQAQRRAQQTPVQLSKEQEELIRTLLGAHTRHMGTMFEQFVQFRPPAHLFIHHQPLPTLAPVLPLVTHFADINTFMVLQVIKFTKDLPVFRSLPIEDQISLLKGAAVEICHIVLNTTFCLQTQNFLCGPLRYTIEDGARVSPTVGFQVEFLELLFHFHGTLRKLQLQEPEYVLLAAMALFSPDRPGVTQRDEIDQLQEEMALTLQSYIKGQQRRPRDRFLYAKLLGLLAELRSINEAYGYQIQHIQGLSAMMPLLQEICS
Chain of Thyrotropin receptor (Homo sapiens) (P16473 whole entry, looked up): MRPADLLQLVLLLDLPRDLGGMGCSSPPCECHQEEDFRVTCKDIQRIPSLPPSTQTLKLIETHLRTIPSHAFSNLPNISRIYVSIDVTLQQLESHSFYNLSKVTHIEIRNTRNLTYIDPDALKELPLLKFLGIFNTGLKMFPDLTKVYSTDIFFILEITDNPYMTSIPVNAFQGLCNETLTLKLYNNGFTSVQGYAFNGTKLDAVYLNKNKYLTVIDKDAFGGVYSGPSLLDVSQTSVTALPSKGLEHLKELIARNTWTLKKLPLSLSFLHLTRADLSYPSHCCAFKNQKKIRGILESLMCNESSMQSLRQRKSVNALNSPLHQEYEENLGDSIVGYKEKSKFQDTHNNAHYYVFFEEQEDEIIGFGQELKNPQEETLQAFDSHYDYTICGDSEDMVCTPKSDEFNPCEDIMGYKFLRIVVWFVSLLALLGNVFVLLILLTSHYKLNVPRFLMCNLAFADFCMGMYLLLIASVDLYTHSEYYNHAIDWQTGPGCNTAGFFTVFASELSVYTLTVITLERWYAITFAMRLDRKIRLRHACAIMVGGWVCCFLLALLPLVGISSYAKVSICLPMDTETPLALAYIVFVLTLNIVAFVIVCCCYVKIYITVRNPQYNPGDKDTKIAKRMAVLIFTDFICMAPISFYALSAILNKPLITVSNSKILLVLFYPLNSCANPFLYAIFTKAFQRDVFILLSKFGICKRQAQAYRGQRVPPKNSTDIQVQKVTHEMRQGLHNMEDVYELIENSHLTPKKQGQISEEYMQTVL

For `CC(C)(Oc1ccc(Cl)cc1)C(=O)O`, the Potency entry in [1], in experiment [2], in experiment [3], in experiment [4], in experiment [5] and in experiment [6] was “inactive” in each case. Besides, the Potency entry in experiment [7], in experiment [8], in experiment [9], in [10], in experiment [11] and in [12] was “inactive” throughout. Moreover, the Potency result in experiment [13] and in experiment [14] was “inactive” in each case.
With `CC(=O)O[C@]1(C(C)=O)CC[C@H]2[C@@H]3C=C(Cl)C4=CC(=O)CC[C@]4(C)[C@H]3CC[C@@]21C`, the Potency entry in experiment [1], in experiment [2], in [3], in experiment [4], in experiment [5] and in experiment [6] was “inactive” each time. The Potency entry in experiment [7], in experiment [8], in [10], in experiment [12], in [13] and in experiment [14] was “inactive” throughout. In [15], the result was inactive. Also, in experiment [11], the Potency was 19.5 µM (active).
`O=C(O)CCCC(=O)O`: the Potency entry in experiment [1], in experiment [2], in experiment [3], in [4], in [5] and in experiment [6] was “inactive” in each case. The Potency entry in [7], in [8], in experiment [9], in experiment [10], in experiment [11] and in experiment [12] was “inactive” each time. For the same molecule, the Potency result in [13] and in experiment [14] was “inactive” in each case. Further, in experiment [15], the molecule was called inactive.
Consider `c1ccc2c(c1)[nH]c1ccccc12`, for which the Potency in [1] was 39.2 µM (active) and inactive; in experiment [5], 60.1 µM (active). Moreover, the Potency entry in [2], in experiment [3], in [4], in [16], in [7] and in [8] was “inactive” in each case. The Potency result in experiment [9], in [10], in [11], in experiment [12], in experiment [13] and in experiment [14] was “inactive” throughout. Moreover, the call in [15] was inactive.
Take `C/C=C/C(=O)N(CC)c1ccccc1C`: the Potency entry in experiment [1], in [2], in experiment [3], in experiment [4], in experiment [17] and in experiment [18] was “inactive” in each case. For the same molecule, the Potency result in experiment [6], in experiment [7], in experiment [8], in experiment [9], in experiment [19] and in [10] was “inactive” throughout. The Potency entry in [11], in experiment [12], in [13] and in experiment [14] was “inactive” each time. In addition, in experiment [5], the Potency was 27.3 µM (active). Further, the activity change, positive = activation is 9.15% (inactive) in [20] (at 42.5 µM (top of the series)) and -2.58% (inactive) in [20] (at 92.4 µM (top of the series)).
On to `NCCS(=O)(=O)O`, for which the Potency in [1] is 41.5 µM (active) and inactive. In addition, the Potency result in experiment [2], in experiment [3], in experiment [4], in experiment [16], in experiment [6] and in [7] was “inactive” throughout. Besides, the Potency entry in experiment [8], in [9], in experiment [10], in experiment [11], in [12] and in [14] was “inactive” throughout.
With `Oc1c(Cl)ccc(Cl)c1Cl`, the Potency entry in experiment [1], in [2], in experiment [3], in experiment [4], in experiment [5] and in experiment [17] was “inactive” throughout. For the same molecule, the Potency entry in experiment [18], in [7], in [8], in [19], in experiment [10] and in [11] was “inactive” throughout. Further, the Potency entry in [12], in [13] and in experiment [14] was “inactive” throughout. Further, the call in experiment [15] was inactive. In experiment [20] (at 92.4 µM (top of the series)), the activity change, positive = activation is 1.41% (inactive) and -6.03% (inactive).
